Test [1] deals with Hepatocyte nuclear factor 3-beta (Homo sapiens) (UniProt Q9Y261). Description: ATG_FoxA2_CIS: Attagene CIS-FACTORIAL HepG2 Assay for human Forkhead box A2 (FOXA2) (AID 2282942). The conditions noted are these: HepG2 cis-reporter transcription factor activity, 24 h; actives raise or lower the signal. The procedure, abridged:
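Endogenous transcription factor activity was read in HepG2 cells carrying transiently transfected cis-promoter reporter units. After 24 h dosing, reporter mRNA was quantified by RT-PCR and capillary electrophoresis, and values fitted bidirectionally versus DMSO.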

Test [2] concerns the target Heat shock factor protein 1 (Homo sapiens) (UniProt Q00613). Description: ATG_HSE_CIS: Attagene CIS-FACTORIAL HepG2 Assay for human Heat Shock Transcription Factor 1 (HSE) (AID 2282953). As to conditions: HepG2 HSE cis-reporter, Attagene RNA transcription; actives raise or lower the signal. The procedure, abridged:
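Using HepG2 with transfected cis-driven reporter constructs, compound effects on endogenous factor activity are scored as reporter mRNA change at 24 h. Detection: RT-PCR, HpaI digestion, capillary electrophoresis; bidirectional fitting to DMSO.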

The nature of test [3]: ATG_RORE_CIS: Attagene CIS-FACTORIAL HepG2 Assay for human RAR-related Orphan Receptor Element (RORE) (AID 2282959). As to conditions: HepG2 Attagene cis-factorial RORE reporter, mRNA; actives raise or lower the signal. Put shortly: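 Cells were HepG2 carrying transfected cis-regulated reporter constructs, dosed for 24 hours. Total RNA was reverse-transcribed and reporter cDNA amplified, fluorescently labeled and sized by capillary electrophoresis. Activity was fitted bidirectionally relative to DMSO.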

Test [4] is described as follows: ATG_Sox_CIS: Attagene CIS-FACTORIAL HepG2 Assay for human SRY-box transcription factor (SOX) (AID 2282960). As to conditions: HepG2 Attagene cis-factorial SOX reporter, mRNA; actives raise or lower the signal. Put shortly:
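Transient MRTU transfection of HepG2; 24 h compound incubation; TriZol RNA, oligo(dT) RT, PCR, 6-FAM primer extension, HpaI cut, CE. Bidirectional fit, DMSO = baseline.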

For test [5], the target named is Transcription factor Sp1 (Homo sapiens) (UniProt P08047). Description: ATG_Sp1_CIS: Attagene CIS-FACTORIAL HepG2 Assay for human Specificity Protein 1 (Sp1) (AID 2282961). The conditions noted are these: HepG2 Sp1 cis-reporter transcription, actives raise or lower the signal. Put shortly: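 Endogenous Sp1 activity was gauged in human liver HepG2 cells bearing transfected reporter units under a cis-regulating promoter. After 24 h dosing, reporter mRNA was quantified by RT-PCR with capillary electrophoresis, and activity fitted bidirectionally versus DMSO.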

A short description of test [6]: ATG_SREBP_CIS: Attagene CIS-FACTORIAL HepG2 Assay for human Sterol Regulatory Element Binding (SREBP) (AID 2282962). The conditions noted are these: HepG2 Attagene cis-factorial SREBP reporter, mRNA; actives raise or lower the signal. Put shortly: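 HepG2 cells transiently transfected with multiplexed cis-promoter reporter units sensing endogenous transcription factors; reporter mRNA measured 24 h after dosing by RT-PCR, 6-FAM labeling, HpaI digestion and capillary electrophoresis. Bidirectional fit versus DMSO.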

In test [7] the target is Signal transducer and activator of transcription 3 (Homo sapiens) (UniProt P40763). Description: ATG_STAT3_CIS: Attagene CIS-FACTORIAL HepG2 Assay for human Signal Transducer and Activator of Transcription 3 (STAT3) (AID 2282963). The conditions noted are these: HepG2, Attagene cis-factorial STAT3 reporter transcription; actives raise or lower the signal. Put shortly: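 HepG2 cells transiently transfected with multiple cis-element-driven reporter units report endogenous transcription factor activity. After 24 h compound exposure, reporter mRNA is measured by RT-PCR, 6-FAM labelling, HpaI digestion and capillary electrophoresis. Fitted bidirectionally versus DMSO.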

Test [8] in a line: ATG_TA_CIS: Attagene CIS-FACTORIAL HepG2 Assay for human TA Basal Promoter (AID 2282964). The conditions noted are these: HepG2 Attagene CIS-factorial TA basal promoter reporter; actives raise or lower the signal. Put shortly: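 Transient MRTU transfection of HepG2 preceded 24 h compound exposure. Reporter mRNA levels were then read by RT-PCR with capillary electrophoresis, and this background-control endpoint was fitted bidirectionally to DMSO.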

The nature of test [9]: ATG_TCF_b_cat_CIS: Attagene CIS-FACTORIAL HepG2 Assay for human T-Cell-Factor with beta-catenin (TCF/b-cat) (AID 2282965). As to conditions: HepG2 TCF/beta-catenin cis-reporter transcription, actives raise or lower the signal. Put shortly:
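HepG2 cells transiently transfected with cis-promoter-driven multiplexed reporter units; reporter mRNA measured 24 h after dosing by RT-PCR, FAM labelling, HpaI digestion and capillary electrophoresis. Bidirectional fitting relative to DMSO baseline.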

The nature of test [10]: ATG_TAL_CIS: Attagene CIS-FACTORIAL HepG2 Assay for human TAL Basal Promoter (AID 2282966).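 Note: background control endpoint measuring basal TAL promoter reporter mRNA not a specific factor.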 As to conditions: HepG2 Attagene cis-factorial TAL promoter reporter; actives raise or lower the signal. Put shortly:
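In this cell-based multiplex, HepG2 liver cells bearing cis-promoter reporter constructs are dosed for 24 hours. Total RNA is reverse-transcribed and amplified, labelled fragments are sized by capillary electrophoresis, and signal changes are fitted bidirectionally versus DMSO.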

Test [11] deals with Transcriptional activator Myb (Homo sapiens) (UniProt P10242). Description: ATG_Myb_CIS: Attagene CIS-FACTORIAL HepG2 Assay for human Myeloblastosis (Myb) Proto-Oncogene Transcription Factor (AID 2282986). The conditions noted are these: HepG2 Attagene CIS-FACTORIAL Myb reporter transcription; actives raise or lower the signal. Put shortly: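 Steps: transfect HepG2 with cis-regulated reporter units; dose with chemical for 24 h; isolate RNA, reverse-transcribe, PCR-amplify and FAM-label reporter sequences; digest with HpaI; resolve by capillary electrophoresis. Activity fitted in both directions relative to DMSO.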

Test [12] addresses Myc proto-oncogene protein (Homo sapiens) (UniProt P01106). As to the kind of experiment: ATG_Myc_CIS: Attagene CIS-FACTORIAL HepG2 Assay for human Myelocytomatosis (Myc) Proto-Oncogene Transcription Factor (AID 2282990). The conditions noted are these: HepG2, Attagene cis-reporter transcription factor activity; actives raise or lower the signal. The procedure, abridged: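 Transiently transfected HepG2 cells bearing cis-promoter reporter units for endogenous transcription factors; 24 h exposure. Reporter mRNA measured by RT-PCR, 6-FAM primer extension, HpaI cut and capillary electrophoresis; bidirectional fit relative to DMSO.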

The nature of test [13]: ATG_Oct_MLP_CIS: Attagene CIS-FACTORIAL HepG2 Assay for human Octamer-Binding Transcription Factor (Oct) (AID 2282993). As to conditions: HepG2 Attagene cis-factorial Oct reporter, mRNA; actives raise or lower the signal. The procedure, abridged: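 Transfected HepG2 cells, 24 h treatment. Reporter mRNA quantified by RT-PCR–capillary electrophoresis; bidirectional fitting against DMSO.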

In test [14] the target is Cellular tumor antigen p53 (Homo sapiens) (UniProt P04637). Description: ATG_p53_CIS: Attagene CIS-FACTORIAL HepG2 Assay for human p53 Transcription Factor (AID 2282994). The conditions noted are these: HepG2 p53 cis-element reporter, Attagene mRNA; actives raise or lower the signal. The procedure, abridged:
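HepG2 cells transiently transfected with cis-regulated multiple reporter transcription units, dosed 24 h. Reporter mRNA measured by RT-PCR, 6-FAM primer extension, HpaI digestion and capillary electrophoresis; bidirectional fit relative to DMSO.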

Test [15] concerns the target Nuclear receptor subfamily 1 group I member 2 (Homo sapiens) (UniProt O75469). As to the kind of experiment: ATG_PXR_TRANS: Attagene TRANS-FACTORIAL HepG2 Assay for human Pregnane X Receptor (PXR) (AID 2283008; active = hit-call score of the fitted dose curve at least 0.9, where 1 is the maximum). The procedure, abridged:
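HepG2 cells transiently transfected with GAL4-UAS reporter units and PXR-Gal4 chimera, exposed 24 h. Reporter mRNA quantified by RT-PCR, fluorescent labelling, HpaI digestion and capillary electrophoresis; gain of signal vs DMSO.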

Test [16] is described as follows: ATG_VDRE_CIS: Attagene CIS-FACTORIAL HepG2 Assay for human Vitamin D Receptor Element (VDRE) (AID 2282968). The conditions noted are these: HepG2 VDRE cis-reporter transcription, actives raise or lower the signal. Put shortly: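 Transiently transfected HepG2 cells carrying cis-regulated reporter transcription units were exposed for 24 h. Reporter mRNA was measured by RT-PCR with fluorescent labelling and capillary electrophoresis, and fitted in both directions against DMSO.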

Test [17] concerns the target Nuclear respiratory factor 1 (Homo sapiens) (UniProt Q16656). As to the kind of experiment: ATG_NRF1_CIS: Attagene CIS-FACTORIAL HepG2 Assay for human Nuclear Respiratory Factor 1 (NRF1) Orphan Gene (AID 2282987). The conditions noted are these: HepG2 NRF1 cis-element reporter, Attagene multiplex; actives raise or lower the signal. Put shortly: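 Fluorescence intensity of labelled reporter cDNA fragments, resolved by capillary electrophoresis, served as readout for NRF1 cis-element activity. Transiently transfected HepG2 cells were dosed for 24 hours; activity in either direction was fitted against DMSO negative control.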

Test [18] can be described thus: ATG_NFI_CIS: Attagene CIS-FACTORIAL HepG2 Assay for human Nuclear Factor I (NFI) (AID 2282989). The conditions noted are these: HepG2 cis-regulatory reporter, NFI response element transcription; actives raise or lower the signal. The procedure, abridged:
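Reporter transcription driven by endogenous transcription factors in HepG2 cells; 24 h treatment. Quantitation by labelled RT-PCR fragments on capillary electrophoresis, gain- or loss-of-signal relative to DMSO.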

A short description of test [19]: ATG_NRF2_ARE_CIS: Attagene CIS-FACTORIAL HepG2 Assay for human Nuclear Factor Erythroid 2 Related Factor 2 (NFR2) response to Antioxidant Response Elements (ARE) (AID 2282992).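 For AC50: reporter mRNA level measured by RT-PCR and capillary electrophoresis fluorescence.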 As to conditions: HepG2 Attagene ARE/NRF2 reporter, transcription factor activity; actives raise or lower the signal. Put shortly: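 HepG2 cells transiently transfected with multiplexed cis-element reporter constructs, 24 h after chemical dosing; reporter mRNA quantified by RT-PCR, fluorescent primer extension, HpaI digestion and capillary electrophoresis. Bidirectional fit relative to DMSO.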

Test [20] in a line: ATG_XTT_Cytotoxicity: Cytotoxicity Assessment in the Attagene TRANS-FACTORIAL HepG2 Assay (AID 2283584; active = hit-call score of the fitted dose curve at least 0.9, where 1 is the maximum). Put shortly:
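XTT readout of cell number in transfected HepG2 cells, 24 h post-dosing; DMSO serves as negative control and baseline, with activity taken as loss of viability signal.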

Inconclusive results are not listed. Activity calls are given as the source filed them. Rule for the calls, unless noted: active = hit-call score of the fitted dose curve at least 0.9, where 1 is the maximum; inactive = score below 0.9.

A word on the AC50: it is the midpoint of the concentration-response curve, whichever way the signal moves.

Sequence of Cellular tumor antigen p53 (Homo sapiens) (P04637 whole entry, looked up): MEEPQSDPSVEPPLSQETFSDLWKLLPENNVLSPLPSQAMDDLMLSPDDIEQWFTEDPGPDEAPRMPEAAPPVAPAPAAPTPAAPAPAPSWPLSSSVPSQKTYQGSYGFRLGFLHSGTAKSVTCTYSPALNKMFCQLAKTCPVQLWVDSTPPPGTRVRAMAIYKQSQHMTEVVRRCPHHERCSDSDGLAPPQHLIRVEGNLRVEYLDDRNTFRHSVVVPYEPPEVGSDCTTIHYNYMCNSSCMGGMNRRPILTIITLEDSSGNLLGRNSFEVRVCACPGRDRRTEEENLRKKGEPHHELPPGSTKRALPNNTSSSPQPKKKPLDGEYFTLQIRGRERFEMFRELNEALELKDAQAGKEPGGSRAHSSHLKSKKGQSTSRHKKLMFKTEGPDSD
Sequence of Nuclear respiratory factor 1 (Homo sapiens) (Q16656 whole entry, looked up, the tested form may be a part): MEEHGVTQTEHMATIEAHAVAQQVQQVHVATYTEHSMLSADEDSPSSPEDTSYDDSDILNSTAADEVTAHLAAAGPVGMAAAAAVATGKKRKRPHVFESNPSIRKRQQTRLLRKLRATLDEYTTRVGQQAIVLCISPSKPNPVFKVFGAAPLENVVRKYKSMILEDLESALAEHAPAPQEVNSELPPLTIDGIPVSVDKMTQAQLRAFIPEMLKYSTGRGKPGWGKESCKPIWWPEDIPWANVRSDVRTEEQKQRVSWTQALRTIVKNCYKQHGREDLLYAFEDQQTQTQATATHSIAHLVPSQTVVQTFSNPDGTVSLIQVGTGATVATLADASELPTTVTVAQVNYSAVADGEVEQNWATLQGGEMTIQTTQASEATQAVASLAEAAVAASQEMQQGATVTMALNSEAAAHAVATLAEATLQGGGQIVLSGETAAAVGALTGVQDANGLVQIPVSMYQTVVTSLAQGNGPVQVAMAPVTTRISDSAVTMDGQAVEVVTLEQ
Sequence of Myc proto-oncogene protein (Homo sapiens) (P01106 whole entry, looked up): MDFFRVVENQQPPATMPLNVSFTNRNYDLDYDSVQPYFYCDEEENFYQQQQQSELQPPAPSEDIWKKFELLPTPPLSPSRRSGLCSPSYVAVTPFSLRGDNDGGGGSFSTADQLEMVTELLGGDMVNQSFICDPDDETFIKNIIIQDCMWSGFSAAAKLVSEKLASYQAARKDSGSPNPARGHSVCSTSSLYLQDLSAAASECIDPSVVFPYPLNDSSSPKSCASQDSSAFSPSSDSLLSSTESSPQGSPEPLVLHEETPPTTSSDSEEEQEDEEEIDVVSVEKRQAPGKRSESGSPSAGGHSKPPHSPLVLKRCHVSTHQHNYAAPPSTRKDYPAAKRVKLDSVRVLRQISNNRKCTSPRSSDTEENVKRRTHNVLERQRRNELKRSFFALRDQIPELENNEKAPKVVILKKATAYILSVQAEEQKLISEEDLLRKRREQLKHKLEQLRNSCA
Sequence of Transcriptional activator Myb (Homo sapiens) (P10242 whole entry, looked up): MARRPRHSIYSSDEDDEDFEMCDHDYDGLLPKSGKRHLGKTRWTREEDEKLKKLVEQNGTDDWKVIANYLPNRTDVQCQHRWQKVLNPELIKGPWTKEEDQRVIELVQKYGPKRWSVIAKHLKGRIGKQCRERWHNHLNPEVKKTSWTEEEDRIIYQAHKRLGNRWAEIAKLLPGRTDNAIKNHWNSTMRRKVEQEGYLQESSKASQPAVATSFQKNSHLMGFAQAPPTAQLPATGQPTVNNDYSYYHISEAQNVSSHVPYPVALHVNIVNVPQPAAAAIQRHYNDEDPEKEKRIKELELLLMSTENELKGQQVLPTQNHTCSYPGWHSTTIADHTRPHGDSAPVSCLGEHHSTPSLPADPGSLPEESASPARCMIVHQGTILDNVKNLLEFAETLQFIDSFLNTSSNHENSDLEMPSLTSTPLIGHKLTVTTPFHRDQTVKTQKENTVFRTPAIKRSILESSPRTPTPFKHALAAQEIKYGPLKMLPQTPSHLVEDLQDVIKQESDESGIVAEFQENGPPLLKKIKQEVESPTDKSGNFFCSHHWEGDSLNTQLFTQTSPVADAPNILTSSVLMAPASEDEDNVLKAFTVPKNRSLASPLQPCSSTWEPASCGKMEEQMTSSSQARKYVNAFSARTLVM
Sequence of Signal transducer and activator of transcription 3 (Homo sapiens) (P40763 whole entry, looked up): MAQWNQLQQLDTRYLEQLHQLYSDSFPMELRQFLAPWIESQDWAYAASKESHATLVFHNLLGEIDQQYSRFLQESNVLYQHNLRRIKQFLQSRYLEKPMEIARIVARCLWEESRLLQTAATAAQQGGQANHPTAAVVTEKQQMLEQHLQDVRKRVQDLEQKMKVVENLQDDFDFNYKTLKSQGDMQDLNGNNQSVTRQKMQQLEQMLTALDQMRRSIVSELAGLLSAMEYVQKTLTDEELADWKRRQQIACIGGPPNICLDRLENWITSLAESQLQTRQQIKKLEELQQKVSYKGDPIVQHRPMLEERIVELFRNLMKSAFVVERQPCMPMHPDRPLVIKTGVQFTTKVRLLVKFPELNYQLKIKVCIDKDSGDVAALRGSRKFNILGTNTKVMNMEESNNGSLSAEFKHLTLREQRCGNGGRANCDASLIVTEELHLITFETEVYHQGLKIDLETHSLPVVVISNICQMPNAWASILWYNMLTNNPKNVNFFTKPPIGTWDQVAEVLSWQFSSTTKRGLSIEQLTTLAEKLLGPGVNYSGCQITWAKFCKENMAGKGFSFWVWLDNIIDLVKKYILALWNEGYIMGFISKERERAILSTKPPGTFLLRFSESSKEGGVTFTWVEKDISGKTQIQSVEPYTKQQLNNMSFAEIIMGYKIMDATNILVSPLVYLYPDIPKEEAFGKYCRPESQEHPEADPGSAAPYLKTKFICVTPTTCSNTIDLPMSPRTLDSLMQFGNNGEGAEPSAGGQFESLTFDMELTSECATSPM
Sequence of Nuclear receptor subfamily 1 group I member 2 (Homo sapiens) (O75469 whole entry, looked up, the tested form may be a part): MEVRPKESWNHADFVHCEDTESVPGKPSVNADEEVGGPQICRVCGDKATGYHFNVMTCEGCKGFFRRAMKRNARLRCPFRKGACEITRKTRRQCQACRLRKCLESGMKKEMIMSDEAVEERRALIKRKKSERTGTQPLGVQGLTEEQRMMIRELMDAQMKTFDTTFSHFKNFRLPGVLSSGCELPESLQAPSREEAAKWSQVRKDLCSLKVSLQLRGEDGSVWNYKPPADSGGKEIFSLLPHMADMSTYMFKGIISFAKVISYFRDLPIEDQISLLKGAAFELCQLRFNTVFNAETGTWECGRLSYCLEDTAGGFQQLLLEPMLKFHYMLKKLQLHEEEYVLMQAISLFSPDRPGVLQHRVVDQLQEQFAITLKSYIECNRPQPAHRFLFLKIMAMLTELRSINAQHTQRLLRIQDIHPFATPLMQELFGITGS
Sequence of Transcription factor Sp1 (Homo sapiens) (P08047 whole entry, looked up): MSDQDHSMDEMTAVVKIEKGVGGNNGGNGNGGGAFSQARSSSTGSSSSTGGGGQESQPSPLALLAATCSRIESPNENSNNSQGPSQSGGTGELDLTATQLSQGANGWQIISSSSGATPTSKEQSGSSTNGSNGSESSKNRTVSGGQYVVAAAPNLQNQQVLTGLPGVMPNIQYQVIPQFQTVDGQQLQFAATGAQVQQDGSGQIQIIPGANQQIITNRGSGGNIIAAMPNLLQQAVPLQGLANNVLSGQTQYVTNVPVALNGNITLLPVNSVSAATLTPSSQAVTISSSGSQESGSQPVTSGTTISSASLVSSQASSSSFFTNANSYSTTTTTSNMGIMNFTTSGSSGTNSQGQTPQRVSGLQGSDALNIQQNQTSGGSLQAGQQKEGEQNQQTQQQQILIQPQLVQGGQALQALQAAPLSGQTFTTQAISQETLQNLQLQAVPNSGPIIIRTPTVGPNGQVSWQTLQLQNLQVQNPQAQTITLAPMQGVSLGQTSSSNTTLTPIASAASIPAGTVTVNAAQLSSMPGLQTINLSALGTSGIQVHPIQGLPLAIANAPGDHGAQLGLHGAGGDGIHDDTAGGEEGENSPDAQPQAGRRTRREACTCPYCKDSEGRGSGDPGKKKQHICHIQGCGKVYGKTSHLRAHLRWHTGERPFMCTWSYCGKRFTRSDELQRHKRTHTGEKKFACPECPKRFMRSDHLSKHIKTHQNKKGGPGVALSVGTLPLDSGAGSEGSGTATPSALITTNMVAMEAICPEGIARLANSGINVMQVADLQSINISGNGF
Sequence of Heat shock factor protein 1 (Homo sapiens) (Q00613 whole entry, looked up): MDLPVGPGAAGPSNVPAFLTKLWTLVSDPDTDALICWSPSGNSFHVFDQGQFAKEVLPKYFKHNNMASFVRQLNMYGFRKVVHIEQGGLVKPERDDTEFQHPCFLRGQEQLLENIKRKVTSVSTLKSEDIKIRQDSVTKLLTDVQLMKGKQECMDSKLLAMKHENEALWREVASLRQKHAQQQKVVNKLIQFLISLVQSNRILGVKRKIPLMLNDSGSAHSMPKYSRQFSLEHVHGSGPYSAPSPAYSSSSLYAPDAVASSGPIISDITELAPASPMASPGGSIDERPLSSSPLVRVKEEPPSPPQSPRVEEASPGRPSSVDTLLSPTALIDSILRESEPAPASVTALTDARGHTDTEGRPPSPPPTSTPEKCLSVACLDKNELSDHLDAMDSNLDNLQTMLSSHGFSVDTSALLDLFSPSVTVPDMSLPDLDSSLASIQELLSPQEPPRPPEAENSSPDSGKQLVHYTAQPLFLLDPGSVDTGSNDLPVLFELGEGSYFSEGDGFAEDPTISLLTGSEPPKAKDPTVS
Sequence of Hepatocyte nuclear factor 3-beta (Homo sapiens) (Q9Y261 whole entry, looked up): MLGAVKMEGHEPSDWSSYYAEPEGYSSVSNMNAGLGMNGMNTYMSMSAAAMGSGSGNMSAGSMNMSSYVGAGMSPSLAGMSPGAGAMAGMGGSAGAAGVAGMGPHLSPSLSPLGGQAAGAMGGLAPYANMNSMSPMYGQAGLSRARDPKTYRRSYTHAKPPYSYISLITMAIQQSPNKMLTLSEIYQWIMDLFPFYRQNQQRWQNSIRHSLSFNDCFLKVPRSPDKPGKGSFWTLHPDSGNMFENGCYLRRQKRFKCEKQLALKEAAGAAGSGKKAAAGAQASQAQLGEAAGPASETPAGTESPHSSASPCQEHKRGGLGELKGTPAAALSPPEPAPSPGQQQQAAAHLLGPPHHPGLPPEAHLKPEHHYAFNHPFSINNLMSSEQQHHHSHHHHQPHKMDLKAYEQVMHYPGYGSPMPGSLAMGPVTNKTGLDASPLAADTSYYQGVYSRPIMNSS

Take `CC(C)n1c(/C=C/[C@@H](O)C[C@@H](O)CC(=O)O)c(-c2ccc(F)cc2)c2ccccc21`: the result in [1], in test [2], in test [4], in [5], in [7] and in [8] was inactive. Further, the outcome in test [9], in test [10], in test [11], in test [12], in test [13] and in test [15] was inactive. Further, the values for the AC50 in test [3], in [6] and in [14] were 55.3 µM (active), 0.284 µM (active) and 26 µM (active), respectively.

Take `CCCCCCCCCCCCCC`: the compound was called inactive in test [1], in test [2], in test [3], in test [4], in test [5] and in test [6]. Also, the result in test [7], in [8], in [9], in test [10], in test [16] and in test [11] was inactive. In addition, the compound was classed as inactive in test [17], in test [18], in test [12], in test [19], in [13] and in test [14]. Besides, the compound was called inactive in test [15] and in test [20].

Consider `C=C(C)C(=O)OCCCCCC`, for which the call in test [1], in [2], in test [4], in test [5], in test [6] and in test [7] was inactive. Also, the compound was classed as inactive in test [8], in [9], in test [10], in [16], in test [11] and in test [17]. Also, the outcome in [18], in [12], in test [19], in test [13], in test [14] and in test [20] was inactive.

For `CC1=C(CC=O)C(C)(C)CCC1`, the compound was called inactive in test [1], in [2], in test [3], in test [4], in test [5] and in test [6]. Also, the result in test [7], in [8], in test [9], in test [10], in test [16] and in test [11] was inactive. Moreover, the compound was called inactive in [17], in test [18], in test [12], in [13] and in [14]. Further, the AC50 in test [19] is 30.2 µM (active); in test [15], 1.38 µM (active).

The values above are taken from PubChem BioAssay (EPA / NIEHS).
